Potency data for 19 compounds are collected here from PubChem BioAssay (NCATS).

The target in assay [1] is Aldehyde dehydrogenase, mitochondrial (Homo sapiens) (UniProt P05091). Nature of the assay: qHTS for Inhibitors of the Aldehyde Dehydrogenase Family (ALDH2) Primary screen (AID 2061308). Note: nearly all actives have a fitted effect of over 55% in size. For orientation: qHTS replaces the single test concentration by a dilution series.
The target in assay [2] is Retinaldehyde dehydrogenase 3 (Homo sapiens) (UniProt P47895). The assay can be described thus: qHTS for Inhibitors of the Aldehyde Dehydrogenase Family (ALDH1A3) Primary screen (AID 2061315).

Results filed as inconclusive are left out. Where a call stands in place of a potency, no number is given. Activity calls are given as the source filed them. Calls come from the whole dose curve; as a rule, active = well fitted curve in the direction sought with a large enough effect; inconclusive = small, poorly fitted or top-dose-only effect, or another doubt; inactive = no such curve, though single readings can be large; an effect the other way counts as inactive or inconclusive.

As for `O=C1Cc2cc(S(=O)(=O)N3CCN(c4ccc(CO)cc4)CC3)ccc2N1`, the Potency result in assay [1] and in assay [2] was “inactive” in each case.

Take `O=C(Nc1sc2c(c1-c1nc3ccccc3s1)CCNC2)C(F)F`: the Potency entry in assay [1] and in assay [2] was “inactive” in each case.

Take `Fc1cccc(CNc2ncnc3ccc(-c4cccnc4)cc23)c1`: the Potency result in assay [1] and in assay [2] was “inactive” each time.

For `CN1CCOc2ccc(S(=O)(=O)N3CCN(S(=O)(=O)c4c(F)cccc4F)CC3)cc21`, the Potency result in assay [1] and in assay [2] was “inactive” each time.

Consider `Cc1noc(C)c1-c1ccc2ncnc(NCc3ccc(Br)cc3)c2c1`, for which the Potency entry in assay [1] and in assay [2] was “inactive” throughout.

Consider `CCOC(=O)c1ccoc1-c1ccc2ncnc(NCc3csc(C)n3)c2c1`, for which the Potency result in assay [1] and in assay [2] was “inactive” in each case.

Take `O=C1CCCC2=C1C(c1[nH]ncc1Cl)NC(=NCc1nccs1)N2` (stereo not drawn): the Potency entry in assay [1] and in assay [2] was “inactive” throughout.

Consider `COc1cc(NS(=O)(=O)c2ccc3ccccc3c2)c2ncccc2c1`, for which the Potency result in assay [1] and in assay [2] was “inactive” throughout.

As to `O=S(=O)(c1cccc(C(F)(F)F)c1)N1CCN(S(=O)(=O)c2ccc3c(c2)OCCO3)CC1`, the Potency entry in assay [1] and in assay [2] was “inactive” each time.

On to `O=[S+]([O-])(c1c(F)cccc1F)N1CCN([S+](=O)([O-])c2cccc3nonc23)CC1`, for which the Potency entry in assay [1] and in assay [2] was “inactive” in each case.

With `COc1cccc(Cn2ncc3c4sc(SC)cc4n(C)c3c2=O)c1`, the Potency entry in assay [1] and in assay [2] was “inactive” throughout.

As for `O=S(=O)(Nc1nccs1)c1ccc(NCc2cc(F)ccc2O)cc1`, the Potency entry in assay [1] and in assay [2] was “inactive” throughout.

On to `NC(=O)C1CCN(c2nc(-c3cccc4ccccc34)cs2)CC1`, for which the Potency entry in assay [1] and in assay [2] was “inactive” throughout.

As to `Fc1ccc(Nc2nc(-c3ccnc(N4CCCCC4)c3)nc3ccccc23)cc1F`, the Potency result in assay [1] and in assay [2] was “inactive” in each case.

As to `Cc1ccc(S(=O)(=O)N(C)c2cccc3cccnc23)cc1`, the Potency result in assay [1] and in assay [2] was “inactive” throughout.

As to `Cc1ccc(-c2nc(NCC(=O)Nc3cccc(C(=O)O)c3)c3ccccc3n2)cc1`, the Potency entry in assay [1] and in assay [2] was “inactive” throughout.

In the case of `Cc1ccnc(NC(=S)N2CCc3ccccc3C2)c1`, the Potency entry in assay [1] and in assay [2] was “inactive” throughout.

With `Cc1ccc(CNc2nc(-c3ccccc3C(F)(F)F)nc3ccccc23)cc1`, the Potency result in assay [1] and in assay [2] was “inactive” in each case.

With `C=CCNc1oc(-c2cccc(F)c2)nc1C#N`, the Potency entry in assay [1] and in assay [2] was “inactive” throughout.
